Of roughly 7,900 targets only a part is listed; those with a hit were picked by preference. About 0.6% of all pairs of compound and target were hits. A number with no mark means an inactive call.
Legend:
Assay in all cases: log2 fold change, soluble protein after heating vs DMSO (PISA); higher = thermal stabilisation; K562 cells, 10 uM, 30 min; active = over 0.2 and 3.5 SD of the protein, either way, in both replicates (recomputed)
bafetinib = compound: Cc1ccc(NC(=O)c2ccc(CN3CC[C@H](N(C)C)C3)c(C(F)(F)F)c2)cc1Nc1nccc(-c2cncnc2)n1 [bafetinib]
In short: (§1)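 K562 cells (2×10^6 cells/mL) were treated with 10 μM compound for 30 min, and aliquots were heated for 3 min over 48°C-58°C. Pooled aliquots were extracted in PBS with 0.5% NP-40 at 4°C, and the supernatant after 21,000xg for 90 min was measured by TMTpro 16plex LC-MS/MS with channel sums equalised. Reported thermal stability, relative to control samples and from duplicates, is a log2 fold change.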

[1] = compound: Cc1cccc(CC(=O)N2CCc3c2ccc(-c2cn(C)c4ncnc(N)c24)c3F)n1
In short: as §1

nilotinib = compound: Cc1cn(-c2cc(NC(=O)c3ccc(C)c(Nc4nccc(-c5cccnc5)n4)c3)cc(C(F)(F)F)c2)cn1 [nilotinib]
In short: as §1

[2] = compound: Cc1nc(Nc2n[nH]c3c2CN(C(=O)N[C@H](CN(C)C)c2ccccc2)C3(C)C)c2sccc2n1
In short: as §1

dasatinib = compound: Cc1nc(Nc2ncc(C(=O)Nc3c(C)cccc3Cl)s2)cc(N2CCN(CCO)CC2)n1 [dasatinib]
In short: as §1

[3] = compound: Cc1ncc(-c2ccnc(Nc3ccc(S(C)(=O)=O)cc3)n2)n1C(C)C
In short: as §1

[4] = compound: Cn1cc(-c2ccc3c(c2)CCN3C(=O)Cc2cccc(C(F)(F)F)c2)c2c(N)ncnc21
In short: as §1

[5] = compound: Cn1cc(-c2ccc3nnc(C(F)(F)c4ccc5ncccc5c4)n3n2)cn1
In short: as §1

tipifarnib = compound: Cn1cncc1[C@@](N)(c1ccc(Cl)cc1)c1ccc2c(c1)c(-c1cccc(Cl)c1)cc(=O)n2C [tipifarnib]
In short: as §1

mubritinib = compound: FC(F)(F)c1ccc(/C=C/c2nc(COc3ccc(CCCCn4ccnn4)cc3)co2)cc1 [mubritinib]
In short: as §1

[6] = compound: NC(=O)Nc1cc(-c2cccc(F)c2)sc1C(=O)N[C@H]1CCCNC1
In short: as §1

[7] = compound: NC(=O)c1cnc(N[C@@H]2CCCC[C@@H]2N)nc1Nc1cccc(-n2nccn2)c1
In short: as §1

[8] = compound: NC1(c2ccc(-c3nc4ccn5c(=O)[nH]nc5c4cc3-c3ccccc3)cc2)CCC1
In short: as §1

[9] = compound: NCC(=O)Nc1ccc(-n2nc(C(F)(F)F)cc2-c2ccc3c(ccc4ccccc43)c2)cc1
In short: as §1

entinostat = compound: Nc1ccccc1NC(=O)c1ccc(CNC(=O)OCc2cccnc2)cc1 [entinostat]
In short: as §1

vorinostat = compound: O=C(CCCCCCC(=O)Nc1ccccc1)NO [vorinostat]
In short: as §1

citarinostat = compound: O=C(CCCCCCNC(=O)c1cnc(N(c2ccccc2)c2ccccc2Cl)nc1)NO [citarinostat]
In short: as §1

silmitasertib = compound: O=C(O)c1ccc2c(c1)nc(Nc1cccc(Cl)c1)c1ccncc12 [silmitasertib]
In short: as §1

[10] = compound: O=C1NC(=O)C(c2cnc3ccccn23)=C1c1cn2c3c(cc(F)cc13)CN(C(=O)N1CCCCC1)CC2
In short: as §1

[11] = compound: c1cc(OCCN2CCCCC2)cc(-c2n[nH]c3ccc(-c4nnc[nH]4)cc23)c1
In short: as §1

Chain of UniProt Q9NSY1 (Q9NSY1 whole entry, looked up): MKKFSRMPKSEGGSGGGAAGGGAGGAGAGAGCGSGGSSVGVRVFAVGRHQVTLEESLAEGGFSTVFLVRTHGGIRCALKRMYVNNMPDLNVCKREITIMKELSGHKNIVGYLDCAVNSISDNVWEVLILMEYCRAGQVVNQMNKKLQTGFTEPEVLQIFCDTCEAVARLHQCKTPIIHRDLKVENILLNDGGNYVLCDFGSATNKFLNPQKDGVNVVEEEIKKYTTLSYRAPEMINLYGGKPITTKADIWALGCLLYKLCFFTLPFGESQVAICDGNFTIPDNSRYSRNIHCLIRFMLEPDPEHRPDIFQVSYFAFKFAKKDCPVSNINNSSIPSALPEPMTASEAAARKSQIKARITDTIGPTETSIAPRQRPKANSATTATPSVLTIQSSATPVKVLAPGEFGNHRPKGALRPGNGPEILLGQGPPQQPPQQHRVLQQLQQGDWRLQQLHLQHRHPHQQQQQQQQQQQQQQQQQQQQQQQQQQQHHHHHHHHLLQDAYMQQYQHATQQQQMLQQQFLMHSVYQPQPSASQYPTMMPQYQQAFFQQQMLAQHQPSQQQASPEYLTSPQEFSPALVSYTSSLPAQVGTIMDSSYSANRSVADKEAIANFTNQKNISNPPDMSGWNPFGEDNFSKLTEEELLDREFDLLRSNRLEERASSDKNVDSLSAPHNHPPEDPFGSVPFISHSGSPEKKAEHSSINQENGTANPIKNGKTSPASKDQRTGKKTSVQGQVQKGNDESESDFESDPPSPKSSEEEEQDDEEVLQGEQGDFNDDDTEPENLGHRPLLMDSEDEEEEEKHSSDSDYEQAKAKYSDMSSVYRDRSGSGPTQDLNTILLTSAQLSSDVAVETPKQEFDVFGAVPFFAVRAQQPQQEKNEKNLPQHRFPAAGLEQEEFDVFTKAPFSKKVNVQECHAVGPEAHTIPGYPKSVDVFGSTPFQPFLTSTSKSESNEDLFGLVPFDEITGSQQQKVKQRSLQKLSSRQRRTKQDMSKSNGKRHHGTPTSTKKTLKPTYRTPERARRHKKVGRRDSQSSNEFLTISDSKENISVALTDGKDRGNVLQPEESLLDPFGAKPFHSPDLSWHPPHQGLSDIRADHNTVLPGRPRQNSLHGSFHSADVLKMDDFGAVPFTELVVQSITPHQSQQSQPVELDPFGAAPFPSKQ
Chain of UniProt Q15904 (Q15904 whole entry, looked up): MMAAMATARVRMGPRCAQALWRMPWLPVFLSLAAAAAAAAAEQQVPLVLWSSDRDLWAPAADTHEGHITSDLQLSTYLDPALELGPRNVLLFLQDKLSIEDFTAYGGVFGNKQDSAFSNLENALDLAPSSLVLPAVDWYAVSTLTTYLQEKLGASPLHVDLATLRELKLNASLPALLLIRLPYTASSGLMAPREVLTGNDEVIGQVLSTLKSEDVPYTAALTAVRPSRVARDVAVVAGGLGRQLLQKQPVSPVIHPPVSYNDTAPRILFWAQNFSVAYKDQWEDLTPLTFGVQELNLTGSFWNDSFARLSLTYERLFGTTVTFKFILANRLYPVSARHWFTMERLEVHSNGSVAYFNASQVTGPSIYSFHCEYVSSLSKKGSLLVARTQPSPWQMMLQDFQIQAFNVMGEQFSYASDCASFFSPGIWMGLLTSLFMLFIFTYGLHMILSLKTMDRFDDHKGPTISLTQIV
Chain of UniProt Q9Y6H3 (Q9Y6H3 whole entry, looked up): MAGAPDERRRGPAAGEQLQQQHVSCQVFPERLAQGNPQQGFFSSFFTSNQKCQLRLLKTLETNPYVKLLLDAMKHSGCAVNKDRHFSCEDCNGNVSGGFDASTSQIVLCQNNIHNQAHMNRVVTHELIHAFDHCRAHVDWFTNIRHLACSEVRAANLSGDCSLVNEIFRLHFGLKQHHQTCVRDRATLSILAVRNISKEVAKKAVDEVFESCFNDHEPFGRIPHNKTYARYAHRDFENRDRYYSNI
Chain of UniProt Q00973 (Q00973 whole entry, looked up): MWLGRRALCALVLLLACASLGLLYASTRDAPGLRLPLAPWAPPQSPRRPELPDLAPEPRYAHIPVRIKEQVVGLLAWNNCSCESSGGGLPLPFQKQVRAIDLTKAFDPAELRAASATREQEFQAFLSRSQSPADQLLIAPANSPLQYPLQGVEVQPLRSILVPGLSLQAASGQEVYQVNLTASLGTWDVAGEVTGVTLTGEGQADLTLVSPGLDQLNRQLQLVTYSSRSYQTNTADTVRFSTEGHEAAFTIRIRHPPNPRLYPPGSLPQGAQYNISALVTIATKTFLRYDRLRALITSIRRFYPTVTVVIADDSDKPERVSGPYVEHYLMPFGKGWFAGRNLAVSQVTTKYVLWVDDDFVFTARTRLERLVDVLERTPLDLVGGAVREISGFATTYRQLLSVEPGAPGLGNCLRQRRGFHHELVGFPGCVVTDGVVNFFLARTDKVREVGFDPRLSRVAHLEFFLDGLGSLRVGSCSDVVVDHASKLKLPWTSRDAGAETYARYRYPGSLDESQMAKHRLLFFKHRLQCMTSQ
Chain of UniProt Q9UBL3 (Q9UBL3 whole entry, looked up): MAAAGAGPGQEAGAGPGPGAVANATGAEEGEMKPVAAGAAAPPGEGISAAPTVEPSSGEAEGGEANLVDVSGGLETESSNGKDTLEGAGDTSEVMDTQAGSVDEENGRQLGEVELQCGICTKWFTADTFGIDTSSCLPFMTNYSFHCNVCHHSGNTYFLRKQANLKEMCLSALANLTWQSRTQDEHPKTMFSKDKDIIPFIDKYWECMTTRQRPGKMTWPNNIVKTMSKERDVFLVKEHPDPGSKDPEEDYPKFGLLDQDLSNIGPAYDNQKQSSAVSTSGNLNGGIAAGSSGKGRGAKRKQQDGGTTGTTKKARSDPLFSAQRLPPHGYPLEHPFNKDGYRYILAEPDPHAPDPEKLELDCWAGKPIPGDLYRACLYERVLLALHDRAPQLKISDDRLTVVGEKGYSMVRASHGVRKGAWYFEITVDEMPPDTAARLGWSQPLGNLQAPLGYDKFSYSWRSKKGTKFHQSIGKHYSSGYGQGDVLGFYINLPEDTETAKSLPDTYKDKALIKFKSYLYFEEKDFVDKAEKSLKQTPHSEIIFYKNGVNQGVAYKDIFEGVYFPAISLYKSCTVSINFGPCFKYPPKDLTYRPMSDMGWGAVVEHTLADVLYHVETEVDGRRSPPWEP
Chain of UniProt Q9BRQ8 (Q9BRQ8 whole entry, looked up): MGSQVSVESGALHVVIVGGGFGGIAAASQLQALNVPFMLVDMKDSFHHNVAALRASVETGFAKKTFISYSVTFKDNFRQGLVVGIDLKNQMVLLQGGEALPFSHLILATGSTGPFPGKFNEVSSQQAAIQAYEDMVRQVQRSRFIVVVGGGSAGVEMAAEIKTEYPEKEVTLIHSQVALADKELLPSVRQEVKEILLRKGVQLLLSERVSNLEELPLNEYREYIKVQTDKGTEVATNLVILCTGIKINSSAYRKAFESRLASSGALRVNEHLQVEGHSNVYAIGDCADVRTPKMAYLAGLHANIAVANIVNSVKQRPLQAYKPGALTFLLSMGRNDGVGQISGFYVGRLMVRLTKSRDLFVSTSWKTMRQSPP
Chain of UniProt Q9NQ11 (Q9NQ11 whole entry, looked up): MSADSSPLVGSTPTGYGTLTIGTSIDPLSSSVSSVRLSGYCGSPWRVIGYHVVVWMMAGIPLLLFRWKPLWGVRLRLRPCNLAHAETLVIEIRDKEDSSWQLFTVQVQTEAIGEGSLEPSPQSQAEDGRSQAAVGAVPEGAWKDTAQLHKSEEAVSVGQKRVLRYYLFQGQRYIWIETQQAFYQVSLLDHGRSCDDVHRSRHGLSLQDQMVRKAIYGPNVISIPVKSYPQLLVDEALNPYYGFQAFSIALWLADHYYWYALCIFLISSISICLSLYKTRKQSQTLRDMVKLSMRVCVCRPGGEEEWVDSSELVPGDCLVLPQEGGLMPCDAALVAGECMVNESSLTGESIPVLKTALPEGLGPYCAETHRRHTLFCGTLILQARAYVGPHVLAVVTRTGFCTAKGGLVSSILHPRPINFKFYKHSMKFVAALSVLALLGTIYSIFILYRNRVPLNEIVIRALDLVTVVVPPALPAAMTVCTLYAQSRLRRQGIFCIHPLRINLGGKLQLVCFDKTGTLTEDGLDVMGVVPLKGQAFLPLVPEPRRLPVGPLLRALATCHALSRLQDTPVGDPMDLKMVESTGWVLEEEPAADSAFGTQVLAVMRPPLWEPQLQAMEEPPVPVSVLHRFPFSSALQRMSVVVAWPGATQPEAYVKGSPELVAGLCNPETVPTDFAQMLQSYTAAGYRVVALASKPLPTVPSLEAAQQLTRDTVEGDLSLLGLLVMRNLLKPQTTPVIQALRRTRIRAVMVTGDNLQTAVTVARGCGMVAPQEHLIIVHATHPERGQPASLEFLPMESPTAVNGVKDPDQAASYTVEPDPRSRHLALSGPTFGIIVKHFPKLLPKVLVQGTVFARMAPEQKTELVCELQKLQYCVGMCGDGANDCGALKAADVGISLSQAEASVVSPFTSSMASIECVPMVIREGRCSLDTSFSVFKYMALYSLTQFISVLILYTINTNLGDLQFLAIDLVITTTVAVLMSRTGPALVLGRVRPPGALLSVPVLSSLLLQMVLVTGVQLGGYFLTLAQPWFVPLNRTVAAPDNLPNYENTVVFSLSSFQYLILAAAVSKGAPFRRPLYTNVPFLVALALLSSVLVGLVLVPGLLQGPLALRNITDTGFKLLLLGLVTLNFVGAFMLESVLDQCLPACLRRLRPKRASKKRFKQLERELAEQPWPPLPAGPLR

Target	log2 fold change (bafetinib)	log2 fold change [1]	log2 fold change (nilotinib)	log2 fold change [2]	log2 fold change (dasatinib)	log2 fold change [3]	log2 fold change [4]	log2 fold change [5]	log2 fold change (tipifarnib)	log2 fold change (mubritinib)	log2 fold change [6]	log2 fold change [7]	log2 fold change [8]	log2 fold change [9]	log2 fold change (entinostat)	log2 fold change (vorinostat)	log2 fold change (citarinostat)	log2 fold change (silmitasertib)	log2 fold change [10]	log2 fold change [11]
ASH2L (UniProt Q9UBL3)	0	-0.013	-0.008	-0.041	-0.004	0.013	-0.07	-0.017	-0.041	-0.023	-0.025	-0.075	0.002	-0.074	0.025	0.013	0.044	0.08	-0.064	-0.05
ATP23 (UniProt Q9Y6H3)	-0.1	-0.015	-0.092	0.067	0.041	-0.011	-0.097	0.023	0.081	0.033	0.014	0.06	0.002	-0.057	-0.012	0.044	-0.012	-0.027	0.02	-0.045
ATP13A2 (UniProt Q9NQ11)	-0.002	0.001	0.01	0.014	-0.007	0.018	0.045	0.069	0.06	0.108	0.032	0.01	-0.336 (active)	0.064	-0.005	0.005	-0.054	0.026	-0.052	-0.025
BMP2K (UniProt Q9NSY1)	0.037	-0.107	-0.067	0.534 (active)	0	0.34	-0.016	-0.036	0.016	-0.042	0.297	0.076	0.035	-0.007	-0.037	-0.078	-0.053	0.031	0.291	0.241
ATP6AP1 (UniProt Q15904)	-0.052	0.025	0.024	-0.041	0.016	-0.041	-0.081	-0.064	0.011	-0.051	-0.033	-0.208	-0.149	-0.04	0.025	0.063	0.035	0.043	-0.005	-0.087
B4GALNT1 (UniProt Q00973)	0.141	-0.042	0.083	0.012	0.076	-0.125	-0.128	0.036	0.025	0.015	-0.001	-0.062	-0.093	0.092	0.02	0.003	0.538 (active)	0.062	-0.095	0.064
ABCC5 (UniProt O15440)	-0.027	0.068	-0.21	-0.219 (active)	-0.035	-0.015	0.017	0.053	-0.009	0.124	0.016	0.088	-0.038	-0.005	-0.017	0.001	0.114	0.008	-0.082	0.12
AIFM2 (UniProt Q9BRQ8)	0.008	-0.129	0.067	0.023	0.046	-0.043	0.081	0.032	0.199	0.025	0.016	-0.019	0.034	-0.02	-0.01	-0.053	0.046	0.03	0.047	-0.034
